Measured values: PubChem BioAssay (Tox21)
Results filed as inconclusive are left out. Calls of active or inactive are those of the source. Unless noted, the call rests on the fitted dose curve; in most records, active means well fitted curve in the direction sought with a large enough effect in the repeat runs; inconclusive means weak or mixed curves; inactive means no such curve, though single readings can be large; an effect the other way counts as inactive or inconclusive.

What was measured:
[1] = qHTS assay to identify small molecule antagonists of the peroxisome proliferator-activated receptor gamma (PPARg) signaling pathway - cell viability counter screen (AID 743194); conditions: PPARg-bla HEK293H viability, CellTiter-Glo luminescence, 17 h; Potency: co-treated with 50 nM rosiglitazone unless noted; series mostly up to 62.6 µM; further: nearly all actives have a fitted effect of over 55% in size
In short: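 PPARg-UAS-bla HEK293H cells were plated, rested 5 h at 37 C, then treated with compounds plus rosiglitazone (50 nM final) for 17 h at 37 C; viability was then read by CellTiter-Glo luminescence after 30 min at room temperature.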

[2] = qHTS assay for small molecule agonists of the antioxidant response element (ARE) signaling pathway (AID 743202; active means well fitted activation curve with a large enough effect in the signal ratio in the repeat runs, not every such curve was filed as active; the % refers to the signal ratio; further: potency means the concentration at half of the fitted maximal effect); conditions: HepG2 ARE-bla reporter, beta-lactamase FRET, 16 h; series mostly up to 73.3 µM
In short: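 Compounds delivered in DMSO to ARE-bla HepG2 cells (2,000 cells/well, pre-incubated 5 h) and left 16 h at 37 C. LiveBLAzer B/G FRET substrate then added for 2 h at RT before fluorescence reading.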

[3] = qHTS assay for small molecule agonists of the antioxidant response element (ARE) signaling pathway - cell viability counter screen (AID 743203; calls by dose curve; further: nearly all actives have a fitted effect of over 55% in size); conditions: ARE-bla HepG2 viability, CellTiter-Glo luminescence, 16 h; series mostly up to 73.3 µM
In short: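 Seeded at 2,000 cells/well, ARE-bla HepG2 cells were incubated 5 hrs before compound addition. After 16 hrs of treatment at 37C with 5% CO2, CellTiter-Glo reagent was added and luminescence read 30 min later.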

[4] = qHTS assay for small molecule activators of the heat shock response signaling pathway - cell viability counter screen (AID 743209); conditions: HSE-bla HeLa viability, CellTiter-Glo luminescence, 5 h; series mostly up to 62.6 µM; further: nearly all actives have a fitted effect of over 50% in size
In short: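 First, HSE-bla HeLa cells were seeded at 1500 cells/well and kept overnight at 37 C. Next, compounds were pinned in and incubated 5 h. After the FRET substrate step, CellTiter-Glo was added and luminescence read 30 min later.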

[5] = qHTS assay to identify small molecule antagonists of the thyroid receptor (TR) signaling pathway (AID 743065); conditions: GH3.TRE-Luc, T3-stimulated luciferase inhibition, 23.5 h; series mostly up to 70.3 µM; further: potency means the concentration at half of the fitted maximal effect; nearly all actives have a fitted effect of over 55% in size
In short: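 GH3.TRE-Luc rat pituitary cells carrying two TR response elements driving luciferase were plated for 4 h, given compound plus 1 nM T3 (final), and incubated 23.5 h at 37 C. ONE-Glo luminescence measured reporter inhibition; CellTiter-Fluor fluorescence tracked cytotoxicity.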

[6] = qHTS assay to identify small molecule antagonists of the estrogen receptor alpha (ER-alpha) signaling pathway using the BG1 cell line - cell viability counter screen (AID 743081); conditions: BG1Luc4E2 viability, CellTiter-Fluor, 22 h; series mostly up to 70.3 µM;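 further: compound given together with 17beta-estradiol as the ER stimulus; nearly all actives have a fitted effect of over 45% in size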
Aromatase (Homo sapiens) = Aromatase (Homo sapiens) (UniProt P11511); assay: qHTS assay to identify aromatase inhibitors (AID 743083); conditions: MCF-7 aro ERE, testosterone-driven ERE luciferase, 24 h; series mostly up to 70.3 µM; further: nearly all actives have a fitted effect of over 55% in size; further: potency means the concentration at half of the fitted maximal effect
Sequence of Aromatase (Homo sapiens) (P11511 whole entry, looked up): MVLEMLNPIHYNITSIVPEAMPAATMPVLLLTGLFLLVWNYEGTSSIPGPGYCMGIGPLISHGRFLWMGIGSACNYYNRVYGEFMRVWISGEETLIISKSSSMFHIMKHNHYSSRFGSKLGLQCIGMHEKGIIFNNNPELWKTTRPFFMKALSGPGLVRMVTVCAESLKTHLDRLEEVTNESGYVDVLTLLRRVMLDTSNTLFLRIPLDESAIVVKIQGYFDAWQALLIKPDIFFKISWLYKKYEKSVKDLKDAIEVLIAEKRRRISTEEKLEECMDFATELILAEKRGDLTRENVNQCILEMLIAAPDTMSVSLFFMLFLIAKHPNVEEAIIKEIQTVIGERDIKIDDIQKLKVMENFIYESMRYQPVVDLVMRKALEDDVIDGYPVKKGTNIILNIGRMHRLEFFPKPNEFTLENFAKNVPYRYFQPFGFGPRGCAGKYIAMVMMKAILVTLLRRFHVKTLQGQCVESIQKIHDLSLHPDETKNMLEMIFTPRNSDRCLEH

[7] = target: Aryl hydrocarbon receptor (Homo sapiens) (UniProt P35869); assay: qHTS assay to identify small molecule that activate the aryl hydrocarbon receptor (AhR) signaling pathway (AID 743085); conditions: HepG2 AhR-luc (HG2L7.5c1), luciferase, 24 h; series mostly up to 70.3 µM; further: nearly all actives have a fitted effect of over 15% in size; further: potency means the concentration at half of the fitted maximal effect;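 on activation: HG2L7.5c1 human HepG2 liver cells with stably integrated DRE-driven firefly reporter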
Sequence of Aryl hydrocarbon receptor (Homo sapiens) (P35869 whole entry, looked up): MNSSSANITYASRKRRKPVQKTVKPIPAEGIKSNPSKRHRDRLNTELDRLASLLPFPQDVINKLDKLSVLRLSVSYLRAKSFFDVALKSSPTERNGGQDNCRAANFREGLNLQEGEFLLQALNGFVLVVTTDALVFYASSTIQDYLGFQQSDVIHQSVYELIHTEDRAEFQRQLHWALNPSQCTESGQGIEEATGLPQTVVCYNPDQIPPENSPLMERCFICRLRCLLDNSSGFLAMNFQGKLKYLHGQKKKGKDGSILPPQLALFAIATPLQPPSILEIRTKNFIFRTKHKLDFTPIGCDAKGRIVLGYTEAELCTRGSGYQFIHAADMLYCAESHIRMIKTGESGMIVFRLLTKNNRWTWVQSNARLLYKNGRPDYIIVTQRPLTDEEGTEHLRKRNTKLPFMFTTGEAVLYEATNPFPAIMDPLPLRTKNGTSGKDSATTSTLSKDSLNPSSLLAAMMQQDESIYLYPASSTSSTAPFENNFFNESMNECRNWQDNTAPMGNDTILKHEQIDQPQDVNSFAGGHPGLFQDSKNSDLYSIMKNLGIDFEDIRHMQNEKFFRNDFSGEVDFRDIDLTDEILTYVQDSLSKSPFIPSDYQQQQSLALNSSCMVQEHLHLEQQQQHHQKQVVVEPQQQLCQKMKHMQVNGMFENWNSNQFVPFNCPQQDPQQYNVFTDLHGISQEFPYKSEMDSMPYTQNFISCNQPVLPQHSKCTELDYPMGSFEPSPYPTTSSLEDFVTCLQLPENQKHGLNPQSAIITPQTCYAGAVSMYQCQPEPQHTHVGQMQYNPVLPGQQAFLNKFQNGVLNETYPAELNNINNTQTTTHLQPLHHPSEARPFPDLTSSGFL
In short: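 Cell line HG2L7.5c1 (human hepatoma, 20× DRE-luc). Plated, 5 h 37C, compound/DMSO added, 24 h 37C. CellTiter-Fluor 30 min 37C → fluorescence; then ONE-Glo 30 min RT → luminescence.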

[8] = qHTS assay for small molecule activators of the heat shock response signaling pathway (AID 743210; active means well fitted activation curve with a large enough effect in the signal ratio in the repeat runs, with a control signal flat, not every such curve was filed as active; the % refers to the signal ratio;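 further: HeLa cells with beta-lactamase reporter driven by heat shock elements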); conditions: HeLa HSE-bla reporter, beta-lactamase ratio, 5 h; series mostly up to 62.6 µM
In short: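 Reporter gene assay: HeLa cells stably bearing an HSE-bla construct, compound treatment 5 h at 37 C, LiveBLAzer substrate 2.5 h at RT, fluorescence intensity.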

[9] = target: Peroxisome proliferator-activated receptor gamma (Homo sapiens) (UniProt P37231); assay: qHTS assay to identify small molecule antagonists of the peroxisome proliferator-activated receptor gamma (PPARg) signaling pathway (AID 743191; calls by dose curve; further: nearly all actives have a fitted effect of over 30% in size); conditions: HEK293H PPARg-UAS-bla, beta-lactamase ratio, antagonist, 17 h; series mostly up to 62.6 µM
Sequence of Peroxisome proliferator-activated receptor gamma (Homo sapiens) (P37231 whole entry, looked up): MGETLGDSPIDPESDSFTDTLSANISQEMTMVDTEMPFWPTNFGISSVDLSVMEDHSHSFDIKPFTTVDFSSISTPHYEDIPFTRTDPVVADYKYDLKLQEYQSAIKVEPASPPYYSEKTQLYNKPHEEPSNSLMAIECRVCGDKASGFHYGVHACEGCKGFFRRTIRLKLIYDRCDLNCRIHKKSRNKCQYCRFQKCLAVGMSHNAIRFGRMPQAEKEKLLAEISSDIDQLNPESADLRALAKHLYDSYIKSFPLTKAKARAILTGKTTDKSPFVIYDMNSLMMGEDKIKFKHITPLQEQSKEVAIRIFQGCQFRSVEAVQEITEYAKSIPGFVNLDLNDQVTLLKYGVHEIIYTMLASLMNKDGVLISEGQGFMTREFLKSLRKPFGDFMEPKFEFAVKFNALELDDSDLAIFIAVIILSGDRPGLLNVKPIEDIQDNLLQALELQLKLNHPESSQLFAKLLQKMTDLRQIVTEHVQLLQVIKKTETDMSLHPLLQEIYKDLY
In short: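 GeneBLAzer PPARg UAS-bla HEK293H cells carrying a UAS-driven beta-lactamase reporter were plated at 3000 cells/well, preincubated 5 h at 37C, then given compound for 17 h at 37C; LiveBLAzer B/G FRET substrate was read after 1 h at room temperature.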

[10] = test system: thyroid hormone receptor (rat, GH3 cells); assay: qHTS assay to identify small molecule agonists of the thyroid receptor (TR) signaling pathway (AID 743066; calls by dose curve); conditions: GH3.TRE-Luc cells, TR agonist luciferase, 24 h; series mostly up to 83.9 µM
[11] = qHTS assay to identify small molecule antagonists of the estrogen receptor alpha (ER-alpha) signaling pathway - cell viability counter screen (AID 743074; calls by dose curve;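 further: HEK293 cells carrying ER-alpha-UAS-bla reporter stimulated with 17beta-estradiol; nearly all actives have a fitted effect of over 45% in size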); conditions: ERalpha-bla HEK293 viability, CellTiter-Glo luminescence, 18 h; series mostly up to 69.4 µM
[12] = qHTS assay to identify aromatase inhibitors - cell viability counter screen (AID 743084); conditions: MCF-7 aro ERE viability, CellTiter-Fluor, 24 h; series mostly up to 70.3 µM
[13] = qHTS assay to identify small molecule that activate the aryl hydrocarbon receptor (AhR) signaling pathway - cell viability counter screen (AID 743086); conditions: HepG2-AhR-luc viability, CellTiter-Fluor, 24 h; series mostly up to 70.3 µM;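 further: HepG2 liver cells carrying the AhR DRE luciferase reporter; nearly all actives have a fitted effect of over 45% in size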
In short: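 HepG2-AhR-luc (HG2L7.5c1) cells, 4000/well, were preincubated 5 h at 37C, exposed to compound in qHTS format for 24 hr at 37C, then given CellTiter-Fluor for 30 min; viability was read as fluorescence in the reporter wells.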

[14] = target: Estrogen receptor (Homo sapiens) (UniProt P03372); assay: qHTS assay to identify small molecule agonists of the estrogen receptor alpha (ER-alpha) signaling pathway (AID 743075; calls by dose curve;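 further: HEK293 GripTite cells with ER-alpha and UAS-driven beta-lactamase reporter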); conditions: HEK293 ER-alpha-UAS-bla, beta-lactamase FRET ratio, 18 h; series mostly up to 70.1 µM
Sequence of Estrogen receptor (Homo sapiens) (P03372 whole entry, looked up): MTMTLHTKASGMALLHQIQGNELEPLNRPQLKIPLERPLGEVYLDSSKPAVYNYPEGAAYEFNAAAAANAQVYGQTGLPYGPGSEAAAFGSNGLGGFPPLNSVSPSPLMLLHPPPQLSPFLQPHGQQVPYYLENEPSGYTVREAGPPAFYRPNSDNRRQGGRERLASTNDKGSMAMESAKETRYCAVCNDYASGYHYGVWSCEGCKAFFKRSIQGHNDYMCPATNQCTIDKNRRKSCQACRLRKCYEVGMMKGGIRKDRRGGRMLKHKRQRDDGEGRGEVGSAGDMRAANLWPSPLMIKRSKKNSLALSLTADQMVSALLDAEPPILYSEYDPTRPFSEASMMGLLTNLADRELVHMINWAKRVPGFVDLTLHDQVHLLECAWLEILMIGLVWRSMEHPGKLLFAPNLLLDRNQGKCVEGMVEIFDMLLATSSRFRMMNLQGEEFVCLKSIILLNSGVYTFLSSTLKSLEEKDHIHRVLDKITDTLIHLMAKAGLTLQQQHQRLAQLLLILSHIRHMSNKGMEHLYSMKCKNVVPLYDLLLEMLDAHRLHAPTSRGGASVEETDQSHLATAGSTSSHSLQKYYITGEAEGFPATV

[15] = target: Estrogen receptor (Homo sapiens) (UniProt P03372); assay: qHTS assay to identify small molecule agonists of the estrogen receptor alpha (ER-alpha) signaling pathway using the BG1 cell line (AID 743079); conditions: BG1Luc4E2 cells, ERE-luciferase agonist, 22 h; activation: at 70.3 µM (top of the series); further: nearly all actives have a fitted effect of over 20% in size
[16] = qHTS assay to identify small molecule antagonists of the estrogen receptor alpha (ER-alpha) signaling pathway using the BG1 cell line (AID 743080; calls by dose curve;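 further: BG1 cells stimulated with 17beta-estradiol alongside compound; nearly all actives have a fitted effect of over 25% in size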); conditions: BG1Luc4E2 ERE-luciferase antagonist mode, luminescence; series mostly up to 70.3 µM
In short: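 Luminescence from a 4×ERE-luciferase reporter in BG1-Luc-4E2 cells served as read-out. Cells, pre-cultured 5 days in stripped-serum phenol-red-free medium, were exposed to compound with 17beta-estradiol co-stimulation for 21.5 h at 37 C.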

[17] = target: Estrogen receptor (Homo sapiens) (UniProt P03372); assay: qHTS assay to identify small molecule antagonists of the estrogen receptor alpha (ER-alpha) signaling pathway (AID 743069; active means well fitted curve in the direction sought with a large enough effect in the signal ratio in the repeat runs, not every such curve was filed as active; the % refers to the signal ratio); conditions: HEK293 ER-alpha-UAS-bla, beta-lactamase ratio, antagonist mode; series mostly up to 69.4 µM
In short: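 Estradiol-stimulated ER-alpha-UAS-bla HEK293 cells, 18 hr compound exposure at 37C. LiveBLAzer B/G substrate, 2 hr RT, fluorescence read.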

Measured: Potency

CC#C[C@]1(O)CC[C@H]2[C@@H]3C[C@H](C)C4=CC(=O)CC[C@]4(C)[C@H]3CC[C@@]21C
inactive: [1] | [3] | [4]
active: [2] 23.7 µM

FC(F)C(F)(F)OCC(Cn1cncn1)c1ccc(Cl)cc1Cl (stereo not given)
active: [5] 60.8 µM | Aromatase (Homo sapiens) 7.65 µM | [7] 6.82 µM
inactive: [6] | [1] | [3] | [4] | [8]

O=c1[nH]c2cc(Cl)ccc2n1C1CCNCC1
inactive: [9] | [3] | [4] | [8]

CN1C2CCC(C)(C)C1CC(OC(=O)C(O)(c1cccs1)c1cccs1)C2 (stereo not given)
inactive: [2] | [3] | [8]

CCOP(=S)(OCC)SC(CCl)N1C(=O)c2ccccc2C1=O (stereo not given)
active: [2] 9.69 µM
inactive: [10] | [11] | Aromatase (Homo sapiens) | [12] | [7] | [13] | [1] | [4]

CCO/N=C(\CC)C1=C(O)CC(c2c(C)cc(C)cc2C)CC1=O (stereo not given)
not listed: [1] | [2] | [4] | [5] | [6] | [9] | [17]
inactive: all other assays above

C#CCO
not listed: [5] | [10]
inactive: all other assays above
